Assay outcomes from PubChem.
An excerpt weighted towards active compounds, which were near 1.6% of everything screened.
NALP3 yeast inh = blocks the NALP3 inflammasome reconstituted in yeast; Yeast reconstituted NLRP3/ASC/caspase-1, beta-gal luminescence, 24 h; inhibition, % at 10 µM; 0.39% of 330,000 active;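 active means inhibition of 50% or more; inactive means inhibition below 50%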
Rce1 inhib = blocks yeast Ras-converting enzyme. Q03530. yeast membranes, quenched prenylated peptide cleavage fluorescence. calls only. 0.27% of 290,000 active;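 active means fall in fluorescence gain of 50% or more versus controls, with final raw signal at or below 3038400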
Yeast superoxide = yeast age-related superoxide inhibition as caloric restriction mimetic; S. cerevisiae aged cells, superoxide DHE fluorescence; active compounds read low; superoxide response (% of plate mean), % at 10 µM; 0.18% of 330,000 active; AID 2690;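 active means superoxide response under a set limit, about three screen SD below normal, cut at about 65% in these data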;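 further: yeast aged for seven days with compound at 30 °C before DHE staining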
PERK inhibitor = blocks human PERK kinase; AID 1416; 0.17% of 220,000 active; Q9NZJ5; CHO PERK-DD fusion, SEAP luminescence translation reporter; inhibition, % at 5.6 µM;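 active means inhibition above the mean inhibition of all tested compounds plus 3 SD, set separately per screening campaign, cut at about 2.9% in these data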;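 further: PERK kinase domain activated by AP20187 dimerizer at 100 nM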
Target sequence (Q9NZJ5 whole entry, looked up, the tested form may be a part): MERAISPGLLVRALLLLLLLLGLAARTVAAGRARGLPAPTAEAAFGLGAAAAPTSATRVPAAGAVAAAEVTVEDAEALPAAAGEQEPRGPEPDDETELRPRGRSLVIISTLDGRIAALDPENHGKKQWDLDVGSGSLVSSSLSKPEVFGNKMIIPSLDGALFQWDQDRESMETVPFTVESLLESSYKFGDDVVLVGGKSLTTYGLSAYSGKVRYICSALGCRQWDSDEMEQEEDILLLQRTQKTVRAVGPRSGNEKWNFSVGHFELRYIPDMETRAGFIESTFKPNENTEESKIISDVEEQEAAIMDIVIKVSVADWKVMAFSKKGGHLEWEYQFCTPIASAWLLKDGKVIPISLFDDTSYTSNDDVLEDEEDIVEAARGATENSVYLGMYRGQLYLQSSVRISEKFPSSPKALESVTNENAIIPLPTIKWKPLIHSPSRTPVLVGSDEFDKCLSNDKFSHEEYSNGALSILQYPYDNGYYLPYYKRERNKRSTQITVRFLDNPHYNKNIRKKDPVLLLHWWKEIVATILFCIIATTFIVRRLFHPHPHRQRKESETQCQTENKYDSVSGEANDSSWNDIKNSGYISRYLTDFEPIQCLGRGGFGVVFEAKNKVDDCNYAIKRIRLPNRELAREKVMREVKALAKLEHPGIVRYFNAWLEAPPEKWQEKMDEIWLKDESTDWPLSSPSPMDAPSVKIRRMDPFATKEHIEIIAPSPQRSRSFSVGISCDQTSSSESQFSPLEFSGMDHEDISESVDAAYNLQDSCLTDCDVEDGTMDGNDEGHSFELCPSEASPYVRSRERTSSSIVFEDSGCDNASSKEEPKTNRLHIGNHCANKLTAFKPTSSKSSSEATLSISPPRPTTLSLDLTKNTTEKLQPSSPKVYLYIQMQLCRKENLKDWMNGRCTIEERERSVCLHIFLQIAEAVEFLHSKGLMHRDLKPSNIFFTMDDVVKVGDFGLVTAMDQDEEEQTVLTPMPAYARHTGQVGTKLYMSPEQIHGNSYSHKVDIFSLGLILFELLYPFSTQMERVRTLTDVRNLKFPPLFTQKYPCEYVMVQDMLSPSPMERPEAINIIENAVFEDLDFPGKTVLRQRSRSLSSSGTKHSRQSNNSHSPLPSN
V-ATPase pH = regulators of yeast V-ATPase proton transport; S. cerevisiae, pHLuorin cytosolic pH fluorescence; response, % at 10 µM; 0.37% of 350,000 active; in the data active means response mostly above about 7.3%, no sharp cut-off; inactive means mostly below about 5.4%; further: actives read high
NALP1 inh = NALP1 inhibition; S. cerevisiae NALP1/ASC/caspase-1 growth, X-gal OD620, 72 h; inhibition, % at 10 µM; 0.61% of 280,000 active; AID 2071; in the data active means inhibition mostly above about 24%, no sharp cut-off; inactive means mostly below about 32%
NALP3 confirm = NALP3 inhibition confirmation in yeast. shares compounds with NALP3 yeast inh. yeast expressing human NALP3, luminescence. inhibition, % at 10 µM. 81% of 1,300 active; in the data active means inhibition above about 48%
Casp1-ASC yeast = counter-screen for NALP3 inhibitors: yeast caspase-1-ASC. 66% of 1,000 active. shares compounds with NALP3 yeast inh. AID 488784. inhibition, % at 10 µM. yeast expressing Caspase-1-ASC, luminescence counter screen
NALP3 yeast rt = retest-confirmed inhibitor of NALP3 in yeast. shares compounds with NALP3 yeast inh. AID 488794. inhibition, % at 10 µM. 53% of 1,000 active. yeast expressing human NALP3, luminescence read-out
Each line names hits and unclear results; the compound was inactive in the other large screens (follow-up assays come after a bar, where shown). Unless noted, no stated cut-off is given here; in the data, active means inhibition above about 50%; inactive means the rest.

Cc1cc(NC(=O)NC(=O)c2ccccc2NC(=O)C(C)N)ccc1Oc1ncc(Br)cn1 (stereo unspecified)	none (no result: NALP3 yeast inh, Rce1 inhib, Yeast superoxide, PERK inhibitor, NALP1 inh)
CC1CN(C(=O)COC(=O)/C=C/c2ccccc2)CC(C)O1 (stereo unspecified)	none (no result: NALP3 yeast inh, Rce1 inhib, Yeast superoxide, PERK inhibitor, NALP1 inh)
NCCc1nnc(SCc2c(F)cccc2Cl)o1	NALP3 yeast inh 77 | NALP3 confirm 88 | Casp1-ASC yeast 72 | NALP3 yeast rt 83
CC1(C)CC(=O)C(=Cc2cn(-c3ccccc3)nc2-c2ccccc2)C(=O)C1	NALP3 yeast inh 53.9 (no result: PERK inhibitor, NALP1 inh) | NALP3 confirm 83.2 | Casp1-ASC yeast inactive | NALP3 yeast rt inactive
NCCc1nnc(SCC(=O)c2ccc(Cl)cc2)o1	NALP3 yeast inh 56 | NALP3 confirm 71
COc1ccccc1NC(=O)COc1cccnc1[N+](=O)[O-]	NALP3 yeast inh 51 (no result: Rce1 inhib, PERK inhibitor, NALP1 inh) | NALP3 confirm 67 | Casp1-ASC yeast 75 | NALP3 yeast rt 62
CC(C)N=c1cc2n(-c3ccc(Cl)cc3)c3ccccc3nc-2cc1Nc1ccc(Cl)cc1	NALP3 yeast inh 56 (no result: PERK inhibitor, NALP1 inh) | NALP3 confirm 68
CC1(C)C[C@H](O)[C@@]23C[C@@H](OC2=O)[C@]2(C)C(=CCC4[C@@]5(C)CC[C@H](O)C(C)(C)C5CC[C@]42C)[C@@H]3C1 (stereo partly specified)	NALP3 yeast inh 50.8 (no result: PERK inhibitor, V-ATPase pH, NALP1 inh) | NALP3 confirm 68.4 | Casp1-ASC yeast inactive | NALP3 yeast rt inactive
Cc1ccc(CNc2ncnc3c2cnn3-c2ccccc2)cc1	none
CCCCn1c(N)c(N(CCC(C)C)C(=O)c2c(CC)noc2C)c(=O)[nH]c1=O	none (no result: NALP3 yeast inh, Rce1 inhib, Yeast superoxide, PERK inhibitor, NALP1 inh)
COc1ccccc1CC1CC(=O)N(c2ccc([N+](=O)[O-])cc2)C1=O (stereo unspecified)	none (no result: NALP3 yeast inh, Rce1 inhib, Yeast superoxide, PERK inhibitor, NALP1 inh)
C[C@@H]1CCCCO[C@H](CN(C)C(=O)Cc2ccccc2)[C@@H](C)CN([C@H](C)CO)C(=O)c2cc(NC(=O)Nc3ccccc3)ccc2O1	none (no result: NALP3 yeast inh, Rce1 inhib, Yeast superoxide, PERK inhibitor, NALP1 inh)
CN(C(=O)c1cc2c(cc1Br)OCO2)c1cccc2ccccc12	none (no result: NALP3 yeast inh, Rce1 inhib, Yeast superoxide, PERK inhibitor, NALP1 inh)
Cc1cc(C(=O)COC(=O)c2csc3c2CCCC3)c(C)n1C	NALP3 yeast inh 54 (no result: Rce1 inhib) | NALP3 confirm 62 | Casp1-ASC yeast inactive | NALP3 yeast rt inactive
CC1Oc2ccccc2N(Cc2ccccc2F)C1=O (stereo unspecified)	none (no result: V-ATPase pH)
Cc1[nH]nc(Nc2ccc(Br)cc2)c1[N+](=O)[O-]	NALP3 yeast inh 52 | NALP3 confirm inactive
Cc1ccc(C(=O)Nc2cccc(NC(=O)c3cccs3)c2)c(C)c1	none (no result: PERK inhibitor)
CCOc1ccc(S(=O)(=O)NC2CCCC2)cc1C	none (no result: PERK inhibitor)
O=S(=O)(Nc1ccc(N=Nc2ccccc2)cc1)c1ccccc1	NALP3 yeast inh 59 | NALP3 confirm inactive
O=C(Oc1cc(=O)oc2c1c(=O)n1c3c(cccc23)CC1)c1ccccc1	NALP3 yeast inh 64.3 | NALP3 confirm 76.5 | Casp1-ASC yeast 56.3 | NALP3 yeast rt 62.6
O=C(CCc1nc(-c2ccccc2)c(-c2ccccc2)o1)OCc1ccc(Br)cc1	none
CCOc1ccccc1NC(=O)COc1cccnc1[N+](=O)[O-]	NALP3 yeast inh 59 (no result: Rce1 inhib, PERK inhibitor, NALP1 inh) | NALP3 confirm 74
O=C(C[C@@H]1C[C@H]2c3cc(NC(=O)C4CCC4)ccc3O[C@H]2[C@@H](CO)O1)NCc1ccc(-c2ccccc2)cc1	none (no result: NALP3 yeast inh, Rce1 inhib, Yeast superoxide, PERK inhibitor, NALP1 inh)
CC1CCN(S(=O)(=O)c2cccc(-c3cn4cc(Cl)ccc4n3)c2)CC1	NALP3 yeast inh 64 | NALP3 confirm 75 | Casp1-ASC yeast inactive | NALP3 yeast rt inactive
Cc1ccc(-c2nn(-c3ccccc3)cc2C=C2C(=O)CC(C)(C)CC2=O)cc1	none
O=C1c2ccccc2C(=O)C12OC2c1ccc(Cl)cc1 (stereo unspecified)	none (no result: V-ATPase pH) | NALP3 confirm inactive
Cn1c(/C=C/N(Cc2ccccc2)c2ccccc2)c([N+](=O)[O-])c(=O)n(C)c1=O	none | NALP3 confirm inactive
COc1ccccc1CNc1ncccc1[N+](=O)[O-]	NALP3 yeast inh 50 (no result: PERK inhibitor) | NALP3 confirm 48 | Casp1-ASC yeast inactive | NALP3 yeast rt inactive
CCOc1ccc(/C(O)=C2/C(=O)C(=O)N(CCCN3CCOCC3)C2c2ccc(F)cc2)cc1C (stereo unspecified)	NALP3 yeast inh 50.4 (no result: PERK inhibitor) | NALP3 confirm 66.7 | Casp1-ASC yeast inactive | NALP3 yeast rt inactive
CCn1c2ccccc2c2cc(/C=N/n3cnnc3)ccc21	none
CCN(CC)C(=O)C1=C(C)N(CCCOC)C(=O)C(CC(=O)NC2CC2)C1 (stereo unspecified)	none (no result: NALP3 yeast inh, Rce1 inhib, Yeast superoxide, PERK inhibitor, NALP1 inh)
